# PNC assembly inh – High Content Assay for Compounds that inhibit the Assembly of the Perinucleolar Compartment; PC3M PTB-GFP, PNC prevalence imaging, 16 h; active compounds read low; 140,000 tested, 3.1% active; activity change (PNC), negative = inhibition, % at 10 µM;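 active means readout at or below -70, meaning at least 70% loss of cells showing the perinucleolar compartment, a nuclear body marking cancer cells; inconclusive means readout between -30 and a set limit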;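 further: plate controls were DMSO wells for no effect and camptothecin positive control wells for full effect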
#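 PC3M cells stably expressing PTB-GFP, 750–1000 cells/well, treated 16 h at 37 °C with compound (23 nl of library stock), in duplicate. After paraformaldehyde fixation and Hoechst stain, imaged at 20x; PNC prevalence scored by image analysis.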
# 15-hLO-2 inh – qHTS Assay for Inhibitors of 15-hLO-2 (15-human lipoxygenase 2). Potency, µM (doses to about 57.1 µM), without a hit: at the top dose activity change, negative = inhibition, usual class: inhibitors. 110,000 tested, 0.56% active. AID 881, 2007. purified 15hLO-2, xylenol orange hydroperoxide absorbance; further: potency means the concentration at half of the fitted maximal effect; nearly all actives have a fitted effect of over 60% in size
#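 Screening format was qHTS against 50 nM purified 15hLO-2 in Hepes pH 7.5 with detergent. Activity follows hydroperoxide formation from 45 uM arachidonic acid, measured as 573:405 nm absorbance ratio of the ferric-xylenol orange complex.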
# 12-hLO inh – qHTS Assay for Inhibitors of 12-hLO (12-human lipoxygenase). purified 12-hLO, xylenol orange hydroperoxide absorbance. Potency, µM (doses to about 57.1 µM), without a hit: at the top dose activity change, negative = inhibition, hits mostly inhibitors. 150,000 tested, 0.12% active. AID 1452, 2008; further: potency means the concentration at half of the fitted maximal effect; nearly all actives have a fitted effect of over 55% in size
# Target sequence (P18054 whole entry, looked up): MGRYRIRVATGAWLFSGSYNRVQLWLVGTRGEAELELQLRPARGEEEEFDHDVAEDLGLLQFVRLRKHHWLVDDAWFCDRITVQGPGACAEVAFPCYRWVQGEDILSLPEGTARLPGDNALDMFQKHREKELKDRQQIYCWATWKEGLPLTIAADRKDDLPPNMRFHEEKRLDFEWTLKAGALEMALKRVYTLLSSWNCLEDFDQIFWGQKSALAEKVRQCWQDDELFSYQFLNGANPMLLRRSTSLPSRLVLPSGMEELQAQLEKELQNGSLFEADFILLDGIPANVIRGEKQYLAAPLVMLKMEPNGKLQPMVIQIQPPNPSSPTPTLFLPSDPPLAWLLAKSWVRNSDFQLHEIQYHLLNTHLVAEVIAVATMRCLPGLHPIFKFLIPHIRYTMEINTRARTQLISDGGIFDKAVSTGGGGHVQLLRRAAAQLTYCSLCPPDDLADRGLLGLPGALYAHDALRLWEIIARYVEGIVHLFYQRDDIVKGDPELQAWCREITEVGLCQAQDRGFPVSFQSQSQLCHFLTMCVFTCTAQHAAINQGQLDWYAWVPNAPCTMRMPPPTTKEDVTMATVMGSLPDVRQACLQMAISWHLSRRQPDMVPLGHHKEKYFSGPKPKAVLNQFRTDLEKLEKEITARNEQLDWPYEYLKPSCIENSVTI
#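 Purified human 12hLO (150 nM final) was preincubated with compounds for 15 min at room temperature in 25 mM Hepes pH 7.0, 0.01% Triton X-100, then reacted with 40 uM arachidonic acid for 30 min. Hydroperoxide was detected with ferrous iron/xylenol orange.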
# The depositor's hits bear a star; u = inconclusive; x = no result shown; [ ] = dose if it differs, or a comment. A selection: hits, their analogues and other compounds. The true share with any hit is near 3.1%. Unless noted, the call rests on the fitted dose curve; in most records, active means well fitted curve in the direction sought with a large enough effect; inconclusive means small, poorly fitted or top-dose-only effect, or another doubt; inactive means no such curve, though single readings can be large; an effect the other way counts as inactive or inconclusive. Unless noted, on the % scale 0 is the no-effect control and ±100 the full control effect.
SMILES,PNC assembly inh,15-hLO-2 inh,12-hLO inh
C#CCNc1cc(C)nc2ncnn12,7.1,-2.7%,2.1%
Cc1cc(C)nc(SCCc2cccc[n+]2C)n1,x,-8.8%[11.4 µM],-4.4%[11.4 µM]
Cn1c(=O)c2ncn(CC(=O)NC3CCCCCC3)c2n(C)c1=O,u,0.3%,-9.3%
O=C(Cn1c(COc2ccccc2)nc2ccccc21)Nc1cc(Cl)ccc1Cl,37.9,x,1.5%
O=C1CCCN1CCC1CCN(C2CC(=O)N(c3ccc(F)cc3)C2=O)CC1 (centres undefined),-111.9*,u,-16.4%
CCOC(=O)CSC1=C(C#N)C(c2ccc3c(c2)OCO3)CC(=O)N1 (centres undefined),18.9,-3.6%,-3.5%
COC(=O)N1CCC2(CCN(Cc3cc(C(F)(F)F)cc(C(F)(F)F)c3)CC2)CC1,x,10.5%,2.9%
CCOC(=O)CN1C(=O)C(O)=C(C(C)=O)C1c1ccc(F)cc1 (centres undefined),21.3,-1.9%,-5.1%
CC[C@]1(O)C[C@@H]2CN(CCc3c([nH]c4ccccc34)[C@](C(=O)OC)(c3cc4c(cc3OC)N(C)[C@H]3[C@](O)(C(=O)OC)[C@@H](C(=O)OC)[C@@]5(CC)C=CCN6CC[C@@]43[C@@H]65)C2)C1,x,9.2%,-9.6%
CC(C)c1ccc(NC(=S)NN(c2ccccc2)c2ccccc2)cc1,-84.6*,x,u
O=C(c1ccc(S(=O)(=O)c2ccc(F)cc2)c([N+](=O)[O-])c1)N1CCCCCC1,-119.3*,x,-2.7%
N#Cc1ccc(CN2CCCC3(CCN(C(=O)c4ccncc4)CC3)C2)cc1,x,4.2%,5.1%
CSCCC(N)C(=O)O (centres undefined),x,14.9%[0.0915 µM],-1.0%[0.00818 µM]
Cc1cnc(CNc2nc(-c3ccoc3)nc3ccccc23)cn1,x,-6.7%,x
CC(=O)NCCC(Cc1ccccc1)c1ccco1 (centres undefined),-100.0*,x,-1.8%
Nc1ccc(-c2cnc(-c3ccc(N)cc3)nc2)cc1,-123.3*,-1.2%,-4.6%
COc1ccccc1NC(=O)c1cnc(Nc2ccccc2OC)c2ccccc12,-85.6*,x,-1.5%
C[C@H]1Cc2c(COc3ccccc3)nc3c(c2CO1)CN(C(=O)c1cc(I)ccc1F)CC3,x,x,0.5%[11.4 µM]
CCOc1ccc(NCC(=O)N/N=C/C=C/c2ccccc2)cc1,-16.0,x,-3.4%
CC(C)[C@@H](C(=O)O)N1C(=O)c2ccccc2C1=O,x,-2.6%[11.4 µM],-6.2%[11.4 µM]
O=C(Nc1ccc(Nc2ccccc2)cc1)C(Cl)(Cl)Cl,19.3,x,-0.1%
O=S(=O)(c1ccc(Cl)s1)N1CCC(Cc2ccccc2)CC1,u,0.2%,0.1%
O=C(COC(=O)[C@H](Cc1c[nH]c2ccccc12)NC(=O)c1cccs1)NCc1ccccc1,6.7,x,-1.1%
CCNc1ncc2nc(-c3cc(F)cc(F)c3)c(=O)n(CCc3ccccc3)c2n1,x,-6.9%,x
CC(=O)c1ccc(NC(=S)NC(=O)c2c(Cl)c(C)nn2C)cc1,-109.0*,x,2.9%
SMILES,PNC assembly inh,15-hLO-2 inh,12-hLO inh
O=C(C1CCN(C2CC(=O)N(c3ccc(F)cc3)C2=O)CC1)N1CCOCC1 (centres undefined),59.1,-10.8%,-8.3%
O=S(=O)(c1ccc(Cl)s1)N1CCN(Cc2ccccc2)CC1,-82.9*,27.1%,2.1%
CCOC(=O)c1c(Nc2nc(C)c(C(=O)NC)s2)sc(C)c1C,-81.8*,-13.6%,-2.5%
NC(N)=N/N=C/c1cc([N+](=O)[O-])ccc1O,-115.1*,x,-7.3%
COc1ccc(NS(=O)(=O)c2cc(NC(=O)CNC(=O)c3cccc(OC)c3)ccc2C)cc1,26.5,x,-0.7%
COc1ccc2c3c(cccc13)C(=O)N(O)C2=O,-3.5,x,-1.7%
CCOC(=O)c1cc(CC)sc1NC(=O)c1ccc(N2CCOCC2)c([N+](=O)[O-])c1,-25.1,7.2%,-6.1%
FC(F)(F)c1ccccc1-c1nccc(NCc2ccccc2)n1,x,2.1%,-1.3%
CC(Sc1ncc(C#N)c(N)n1)C(=O)Nc1ccccc1 (centres undefined),-111.7*,0.9%,3.7%
CCOC(=O)C1=CC(OC(CC)CC)C(NC(C)=O)C(N)C1 (centres undefined),x,-6.6%,-2.8%
C=C(C)CSc1cc(C)c(C#N)c2nc3ccccc3n12,-93.2*,x,-20.6%

# High-throughput results as filed in PubChem BioAssay.
